Results on 15 sequences are retold here after article PMC8384837, “Expanding the binding specificity for RNA recognition by a PUF domain”.

Holding throughout (test): yeast three-hybrid, YBZ-1, SC-Leu-His + 0.5 mM 3-AT, 4 days
What all share (conditions): tags: N-Gal4 AD-HA kept; label: inside an RPR1-promoter hybrid RNA with tandem MS2 sites; ssRNA

One assay has as its target PUM1 PUF domain R1-VWR (Homo sapiens, UniProt Q14671 828-1176, S863V;R864W;Q867R). The method, boiled down:
(§1)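 The interaction score is the log change in variant frequency from input to selection. Scores were computed in log2 with a pseudocount of 1 for absent variants, using Illumina sequencing of PCR-amplified repeat regions. The input came from four days on SC-Leu and the selection from four days on SC-Leu-His + 0.5 mM 3-AT. The cells were strain YBZ-1 (LexA–MS2 coat fusion, HIS3 reporter) co-expressing Pumilio-1 PUF domain libraries and matching RNA elements from a centromeric plasmid.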

The target in a further assay is PUM1 PUF domain R1-RRV (Homo sapiens, UniProt Q14671 828-1176, S863R;Q867V). The method, boiled down: as §1
In a further assay the target is PUM1 PUF domain R8-CWR (Homo sapiens, UniProt Q14671 828-1176, N1122C;Y1123W;Q1126R). The gist of the method: as §1
The target in a further assay is PUM1 PUF domain R3-GCE (Homo sapiens, UniProt Q14671 828-1176, C935G;R936C;Q939E). The gist of the method:
as §1

Another assay deals with T1, PUM1 PUF domain R6-WWR (Homo sapiens, UniProt Q14671 828-1176, N1043W;Y1044W;Q1047R).
T1 sequence: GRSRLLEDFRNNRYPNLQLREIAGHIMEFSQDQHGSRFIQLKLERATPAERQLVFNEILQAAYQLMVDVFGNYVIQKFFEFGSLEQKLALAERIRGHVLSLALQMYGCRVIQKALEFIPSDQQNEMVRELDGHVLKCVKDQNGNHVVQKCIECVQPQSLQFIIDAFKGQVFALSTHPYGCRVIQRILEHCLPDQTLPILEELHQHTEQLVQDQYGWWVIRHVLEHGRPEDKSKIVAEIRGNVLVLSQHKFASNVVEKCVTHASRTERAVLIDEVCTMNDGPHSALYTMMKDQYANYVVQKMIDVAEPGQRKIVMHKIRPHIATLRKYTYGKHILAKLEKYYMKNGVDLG
The gist of the method: as §1

Another assay has as its target PUM1 PUF domain R4-WAW (Homo sapiens, UniProt Q14671 828-1176, N971W;H972A;Q975W). The gist of the method: as §1
Another assay concerns the target PUM1 PUF domain R7-QCK (Homo sapiens, UniProt Q14671 828-1176, S1079Q;N1080C;E1083K). The gist of the method: as §1
Another assay addresses PUM1 PUF domain R5-QRR (Homo sapiens, UniProt Q14671 828-1176, C1007Q;Q1011R). The gist of the method:
as §1

The next assay deals with PUM1 PUF domain R5-KNQ (Homo sapiens, UniProt Q14671 828-1176, C1007K;R1008N). The gist of the method:
as §1

The next assay deals with PUM1 PUF domain R5-KQL (Homo sapiens, UniProt Q14671 828-1176, C1007K;R1008Q;Q1011L). The method, boiled down:
as §1

A further assay has as its target PUM1 PUF domain R5-RAP (Homo sapiens, UniProt Q14671 828-1176, C1007R;R1008A;Q1011P). The method, boiled down:
as §1

A further assay concerns the target PUM1 PUF domain R7-VER (Homo sapiens, UniProt Q14671 828-1176, S1079V;N1080E;E1083R). The method, boiled down:
as §1

The target in the next assay is PUM1 PUF domain R8-YFR (Homo sapiens, UniProt Q14671 828-1176, N1122Y;Y1123F;Q1126R). The method, boiled down:
as §1

In the next assay the target is T2, PUM1 PUF domain R6-KYR (Homo sapiens, UniProt Q14671 828-1176, N1043K;Q1047R).
T2 sequence: T1 sequence with W216K, W217Y
The gist of the method:
as §1

For a further assay, the target named is PUM1 PUF domain R3-VNV (Homo sapiens, UniProt Q14671 828-1176, C935V;R936N;Q939V). The gist of the method: as §1
Another assay concerns the target PUM1 PUF domain R8-KWR (Homo sapiens, UniProt Q14671 828-1176, N1122K;Y1123W;Q1126R). The method, boiled down:
as §1

The target of a further assay is PUM1 PUF domain R8-KYA (Homo sapiens, UniProt Q14671 828-1176, N1122K;Q1126A). The method, boiled down:
as §1

The target of the next assay is PUM1 PUF domain R1-SWD (Homo sapiens, UniProt Q14671 828-1176, R864W;Q867D). The gist of the method: as §1
For a further assay, the target named is PUM1 PUF domain R5-DWH (Homo sapiens, UniProt Q14671 828-1176, C1007D;R1008W;Q1011H). The gist of the method:
as §1

In a further assay the target is PUM1 PUF domain R5-RKV (Homo sapiens, UniProt Q14671 828-1176, C1007R;R1008K;Q1011V). The method, boiled down: as §1

Positions count from the first letter of the chain named.

PUM1 PUF domain R5-KQL, sequence (Q14671 828-1176 C1007K/R1008Q/Q1011L): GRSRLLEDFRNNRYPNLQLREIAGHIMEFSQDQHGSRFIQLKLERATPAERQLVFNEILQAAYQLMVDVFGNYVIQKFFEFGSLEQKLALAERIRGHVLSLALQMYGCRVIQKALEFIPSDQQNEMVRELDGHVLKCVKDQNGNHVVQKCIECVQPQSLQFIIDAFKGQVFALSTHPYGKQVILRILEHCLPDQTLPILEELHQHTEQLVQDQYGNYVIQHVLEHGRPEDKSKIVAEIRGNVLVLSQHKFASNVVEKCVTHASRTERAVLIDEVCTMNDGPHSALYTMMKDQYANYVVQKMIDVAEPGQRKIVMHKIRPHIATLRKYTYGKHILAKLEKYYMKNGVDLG
PUM1 PUF domain R5-QRR, sequence (Q14671 828-1176 C1007Q/Q1011R): as the sequence (Q14671 828-1176 C1007K/R1008Q/Q1011L) above, with K180Q, Q181R, L184R counted along it
PUM1 PUF domain R4-WAW, sequence (Q14671 828-1176 N971W/H972A/Q975W): as the sequence (Q14671 828-1176 C1007K/R1008Q/Q1011L) above, with N144W, H145A, Q148W, K180C, Q181R, L184Q counted along it

As to “GGCUAGAACUAGUGGAUCCCCCGGCGCCCGGCGGCUCGAGCCCGGGUAAGUGUAAAUUGUCUGCAUGCCGCCGGGCGCCAUGCCUGCAGGUCGACUCUAGAAAACAUG”, the binding signal is 2.37 log2 enrichment (interaction score) with PUM1 PUF domain R1-VWR and 3.36 log2 enrichment (interaction score) with PUM1 PUF domain R1-RRV.

Take “GGCUAGAACUAGUGGAUCCCCCGGCGCCCGGCGGCUCGAGCCCGGGUAAGGGUAAAUAGUCUGCAUGCCGCCGGGCGCCAUGCCUGCAGGUCGACUCUAGAAAACAUG”: the binding signal with PUM1 PUF domain R8-CWR was 2.72 log2 enrichment (interaction score).

With “GGCUAGAACUAGUGGAUCCCCCGGCGCCCGGCGGCUCGAGCCCGGGUAAGUGUAAGUAGUCUGCAUGCCGCCGGGCGCCAUGCCUGCAGGUCGACUCUAGAAAACAUG”, the binding signal with PUM1 PUF domain R3-GCE is 4.51 log2 enrichment (interaction score).

For the sequence “GGCUAGAACUAGUGGAUCCCCCGGCGCCCGGCGGCUCGAGCCCGGGUAAGUGAAAAUAGUCUGCAUGCCGCCGGGCGCCAUGCCUGCAGGUCGACUCUAGAAAACAUG”, the binding signal in the assay with PUM1 PUF domain R6-WWR is 2.69 log2 enrichment (interaction score).

Regarding “GGCUAGAACUAGUGGAUCCCCCGGCGCCCGGCGGCUCGAGCCCGGGUAAGUGUAUAUAGUCUGCAUGCCGCCGGGCGCCAUGCCUGCAGGUCGACUCUAGAAAACAUG”, the binding signal with PUM1 PUF domain R4-WAW is 4.31 log2 enrichment (interaction score).

Regarding “GGCUAGAACUAGUGGAUCCCCCGGCGCCCGGCGGCUCGAGCCCGGGUAAGUGUACAUAGUCUGCAUGCCGCCGGGCGCCAUGCCUGCAGGUCGACUCUAGAAAACAUG”, the binding signal with PUM1 PUF domain R4-WAW is 2.47 log2 enrichment (interaction score).

Consider “GGCUAGAACUAGUGGAUCCCCCGGCGCCCGGCGGCUCGAGCCCGGGUAAGUCUAAAUAGUCUGCAUGCCGCCGGGCGCCAUGCCUGCAGGUCGACUCUAGAAAACAUG”, for which the binding signal in the assay with PUM1 PUF domain R7-QCK was 3.12 log2 enrichment (interaction score).

Turning to “GGCUAGAACUAGUGGAUCCCCCGGCGCCCGGCGGCUCGAGCCCGGGUAAGUGUUAAUAGUCUGCAUGCCGCCGGGCGCCAUGCCUGCAGGUCGACUCUAGAAAACAUG”, the binding signal with PUM1 PUF domain R5-QRR is 4.36 log2 enrichment (interaction score); with PUM1 PUF domain R5-KNQ, 4.28 log2 enrichment (interaction score); in the assay with PUM1 PUF domain R5-KQL, 3.92 log2 enrichment (interaction score); with PUM1 PUF domain R5-RAP, 0.85 log2 enrichment (interaction score).

“GGCUAGAACUAGUGGAUCCCCCGGCGCCCGGCGGCUCGAGCCCGGGUAAGUUUAAAUAGUCUGCAUGCCGCCGGGCGCCAUGCCUGCAGGUCGACUCUAGAAAACAUG”: the binding signal with PUM1 PUF domain R7-VER is 3.22 log2 enrichment (interaction score).

On to “GGCUAGAACUAGUGGAUCCCCCGGCGCCCGGCGGCUCGAGCCCGGGUAAGUGUAAAUAGUCUGCAUGCCGCCGGGCGCCAUGCCUGCAGGUCGACUCUAGAAAACAUG”, for which the binding signal with PUM1 PUF domain R5-QRR is 1.74 log2 enrichment (interaction score); with PUM1 PUF domain R4-WAW it was 5.21 log2 enrichment (interaction score); with PUM1 PUF domain R8-YFR, 5.17 log2 enrichment (interaction score); with PUM1 PUF domain R6-WWR, 5.15 log2 enrichment (interaction score); with PUM1 PUF domain R5-KQL, 1.4 log2 enrichment (interaction score); in the assay with PUM1 PUF domain R6-KYR, 5.19 log2 enrichment (interaction score). Also, the binding signal in the assay with PUM1 PUF domain R3-VNV was 3.12 log2 enrichment (interaction score); with PUM1 PUF domain R8-CWR, 4.45 log2 enrichment (interaction score); in the assay with PUM1 PUF domain R8-KWR, 5.93 log2 enrichment (interaction score).

Turning to “GGCUAGAACUAGUGGAUCCCCCGGCGCCCGGCGGCUCGAGCCCGGGUAAGCGUAAAUAGUCUGCAUGCCGCCGGGCGCCAUGCCUGCAGGUCGACUCUAGAAAACAUG”, the binding signal in the assay with PUM1 PUF domain R8-YFR was 5.19 log2 enrichment (interaction score); with PUM1 PUF domain R8-KYA, 3.04 log2 enrichment (interaction score); in the assay with PUM1 PUF domain R8-CWR it was 4.31 log2 enrichment (interaction score); with PUM1 PUF domain R8-KWR, 6.68 log2 enrichment (interaction score).

On to “GGCUAGAACUAGUGGAUCCCCCGGCGCCCGGCGGCUCGAGCCCGGGUAAGUGUAAAUCGUCUGCAUGCCGCCGGGCGCCAUGCCUGCAGGUCGACUCUAGAAAACAUG”, for which the binding signal was 1.8 log2 enrichment (interaction score) with PUM1 PUF domain R1-VWR and 3.63 log2 enrichment (interaction score) with PUM1 PUF domain R1-RRV.

As for “GGCUAGAACUAGUGGAUCCCCCGGCGCCCGGCGGCUCGAGCCCGGGUAAGUGUAAAUGGUCUGCAUGCCGCCGGGCGCCAUGCCUGCAGGUCGACUCUAGAAAACAUG”, the binding signal is 4.27 log2 enrichment (interaction score) in the assay with PUM1 PUF domain R1-SWD and 1.17 log2 enrichment (interaction score) with PUM1 PUF domain R1-RRV.

Regarding “GGCUAGAACUAGUGGAUCCCCCGGCGCCCGGCGGCUCGAGCCCGGGUAAGUGUGAAUAGUCUGCAUGCCGCCGGGCGCCAUGCCUGCAGGUCGACUCUAGAAAACAUG”, the binding signal in the assay with PUM1 PUF domain R5-QRR is 3 log2 enrichment (interaction score); with PUM1 PUF domain R5-DWH it was 4.75 log2 enrichment (interaction score).

Take “GGCUAGAACUAGUGGAUCCCCCGGCGCCCGGCGGCUCGAGCCCGGGUAAGUGUCAAUAGUCUGCAUGCCGCCGGGCGCCAUGCCUGCAGGUCGACUCUAGAAAACAUG”: the binding signal is 6.46 log2 enrichment (interaction score) with PUM1 PUF domain R5-QRR, 5.23 log2 enrichment (interaction score) with PUM1 PUF domain R5-KQL, 4.21 log2 enrichment (interaction score) in the assay with PUM1 PUF domain R5-RAP and 2.43 log2 enrichment (interaction score) with PUM1 PUF domain R5-RKV.
